Test results: PubChem BioAssay
For some assays here: Potency and affinity values are given separately. The source made the active and inactive calls. Unless noted, cut-off not given; nearly all actives show IC50 up to about 0.98 µM.

System: not listed separately
Experiment: inhibition of 3D7 malaria parasite growth – strain 3D7 (AID 2306; call rule not given here;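 further: 0% = DMSO wells and 100% = chloroquine plus artemisinin control wells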)
Details: P. falciparum 3D7 erythrocytic growth, LDH absorbance, 72 h; at 2 µM; hits give high values

Growth inhibition, active:
N#Cc1ccc(N2CCN(Cc3ccc(-c4cccc(-c5nc6ccccc6[nH]5)c4)cc3)CC2)nc1 95%
COc1ccc(CNCc2ccc(-c3cccc(-c4nc5ccc(F)cc5[nH]4)c3)cc2)cc1 102%
FC(F)(F)c1ccc2nc(-c3ccc(-c4ccc(CNCCN5CCNCC5)cc4)cc3)[nH]c2c1 92%
Nc1ncc(-c2ccc3[nH]ccc3c2)c2ccc(-c3ccncc3)cc12 100%
Cc1cc(N)c2cc(NC(=O)c3cc4ccccc4s3)ccc2n1 101%
O=C(N[C@@H](Cc1ccccc1)C(=O)O)c1cc(-c2ccc(F)cc2)no1 (tested in a mixture with another compound) 96%
CCCCC(CC)CN1C(=O)C(c2ccccc2)(c2ccccc2)N=C1N (stereo not given) 94%
O=C(Nc1ccccc1)N(Cc1cccc(-c2ccc(CNCCc3ccccc3)cc2)c1)C1CCN(Cc2ccccc2)CC1 101%
CCNc1cc(C(=O)N[C@@H](Cc2ccccc2)[C@H](O)CNC(C)(C)CCCC(C)C)cc(N2CCCCS2(=O)=O)c1 98%
COc1cc(C)nc2ccc(NC(=O)Nc3ccc4nc(C)cc(OC)c4c3)cc12 102%
COc1ccc(CNC(=O)C2Cc3ccccc3CN2Cc2ccc3ccccc3c2)cc1 (stereo not given) 96%
O=C(/C=C/c1ccc2ccccc2c1)NCCCCCN1CCC(c2c[nH]c3ccccc23)CC1 90%
O=C(N[C@@H](Cc1ccccc1)C(=O)NC1CCCc2ccccc21)c1ccc(O)c(-c2ccc(Cl)c(Cl)c2)c1 (stereo not given in full) 97%
COc1cc(Nc2nc(N)n(C(=O)c3ccc4c(c3)OCO4)n2)cc(OC)c1OC 90%
CC(C)CCNc1nc(NCCc2ccccc2)c2cc(O)ccc2n1 101%
COc1cccc(CCc2nc3c(N4CCC(Cc5ccccc5)CC4)cccc3n2CC2CNCCO2)c1 (stereo not given) 94%
O=C(OCC1CCN(Cc2ccccc2)C1)c1ccc(Cl)cc1 (stereo not given) 100%
Oc1ccc(CCNc2nc(NCCCOc3cc(CN4CCCCC4)ccc3F)nc(N3CCNCC3)n2)cc1 101%
Cc1noc(C)c1-c1cccc(CNCc2cccc(-c3cccc(-c4nc5ccc(C(F)(F)F)cc5[nH]4)c3)c2)c1 101%
CC1CCCN1Cc1cccc(-c2ccc(C(=O)NCCOc3ccccc3)s2)c1 (stereo not given) 83%
COc1cc(C(=O)NCCCN2CCN(c3cccc(Cl)c3)CC2)ccc1-c1cc2cc(Cl)c(Cl)cc2[nH]1 100%
CCn1c(SCC(=O)Nc2cc(C(F)(F)F)ccc2Cl)nc2ccccc2c1=O 93%
COc1ccc2nccc([C@@H](O)CN3CCC(NC(=O)Cc4cccc5c(Br)cccc45)CC3)c2c1 99%
CC(CN(C)C)C(=O)Nc1cccc(-c2cccc(-c3nc4ccccc4[nH]3)c2)c1 (stereo not given) 94%
Fc1cccc(COc2ccc(Nc3ncnc4sc(C#C[C@H]5CC[C@H](CNCC(F)(F)F)N5)cc34)cc2Cl)c1 100%
COc1cccc2c(NN=Cc3cccc(F)c3)ccnc12 99%
CN1CCN(Cc2cc(NC(=O)c3ccc(-c4ccc(Cl)cc4Cl)cc3)ccc2-c2ccccc2)CC1 95%
CCCCCCN(CCCCCC)CC(O)c1cc(-c2ccc(Cl)cc2)nc2c(C)cc(C)cc12 (stereo not given) 98%
Cc1cc(N)c2cc(NC(=O)c3cc(C(F)(F)F)cc(C(F)(F)F)c3)ccc2n1 102%
O=C(Nc1ccc(Cl)cc1)c1ccc(S(=O)(=O)NCC2CCN(CC3CCCCC3)CC2)cc1 93%
COc1cccc(NC(=O)CSc2nc(-c3ccccc3Cl)ns2)c1 99%
CC(C)c1ccc(S(=O)(=O)Nc2cccc(CCN3CCC(N4CCCCC4)CC3)c2)cc1 101%
Cn1cnc2c(SCc3ccccc3OCc3ccccc3)ncnc21 86%
O=C(Nc1ccc(N2CCNCC2)nc1)c1oc(-c2ccccc2)nc1C(F)(F)F 100%
CC(=O)Nc1nc(C(=O)Nc2ccc(-c3cccc(-c4nc5ccccc5[nH]4)c3)cc2)cs1 99%
Cc1ccc(S(=O)(=O)NC2CCN(CCNC(=O)Nc3cc(C)nc4ccccc34)C2)cc1 (stereo not given) 97%
O=C(Nc1ccc(-c2csc(-c3nc4ccccc4[nH]3)c2)cc1)Nc1ccsc1 101%
O=C(NC1CCCCCC1)C1CCCN(C(=O)c2ccc(O)c(-c3ccc(Cl)c(Cl)c3)c2)C1 (stereo not given) 98%
CCCNC(=O)CN1CN(c2ccccc2)C2(CCN(C(=O)c3ccc(C(C)(C)C)cc3)CC2)C1=O 99%
N#Cc1ccc2[nH]cc(CN3CCC4(CC3)CN(CCNCc3ccccc3)C(=O)O4)c2c1 100%

Target: Calcium-dependent protein kinase 1 (Plasmodium falciparum (isolate 3D7)) (UniProt P62344)
Experiment: PfCDPK1 kinase inhibitors, biochemical, TCAMS library (AID 1159585);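 further: inhibitors leave more ATP so luminescence rises with inhibition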
Details: recombinant PfCDPK1, Kinase-Glo ATP depletion luminescence

Calcium-dependent protein kinase 1 (Plasmodium falciparum (isolate 3D7)), sequence (P62344 whole entry, looked up): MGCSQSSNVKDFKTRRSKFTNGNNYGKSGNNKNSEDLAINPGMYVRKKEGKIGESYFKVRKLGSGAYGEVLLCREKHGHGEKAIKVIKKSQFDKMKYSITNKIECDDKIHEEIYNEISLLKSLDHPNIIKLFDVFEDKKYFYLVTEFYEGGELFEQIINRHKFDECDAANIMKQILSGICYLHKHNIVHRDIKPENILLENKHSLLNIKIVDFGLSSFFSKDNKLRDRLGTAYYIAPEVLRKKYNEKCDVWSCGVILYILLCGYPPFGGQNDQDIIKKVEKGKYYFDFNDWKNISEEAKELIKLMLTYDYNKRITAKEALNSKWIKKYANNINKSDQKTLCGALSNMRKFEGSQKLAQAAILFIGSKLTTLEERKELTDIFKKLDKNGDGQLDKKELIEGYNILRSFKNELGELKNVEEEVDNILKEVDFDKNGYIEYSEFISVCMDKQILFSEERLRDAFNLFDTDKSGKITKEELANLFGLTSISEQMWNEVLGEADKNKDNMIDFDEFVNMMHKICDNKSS

outcome, inactive:
N#Cc1ccc(N2CCN(Cc3ccc(-c4cccc(-c5nc6ccccc6[nH]5)c4)cc3)CC2)nc1
COc1ccc(CNCc2ccc(-c3cccc(-c4nc5ccc(F)cc5[nH]4)c3)cc2)cc1
FC(F)(F)c1ccc2nc(-c3ccc(-c4ccc(CNCCN5CCNCC5)cc4)cc3)[nH]c2c1
Nc1ncc(-c2ccc3[nH]ccc3c2)c2ccc(-c3ccncc3)cc12
Cc1cc(N)c2cc(NC(=O)c3cc4ccccc4s3)ccc2n1
O=C(N[C@@H](Cc1ccccc1)C(=O)O)c1cc(-c2ccc(F)cc2)no1 (tested in a mixture with another compound)
CCCCC(CC)CN1C(=O)C(c2ccccc2)(c2ccccc2)N=C1N (stereo not given)
O=C(Nc1ccccc1)N(Cc1cccc(-c2ccc(CNCCc3ccccc3)cc2)c1)C1CCN(Cc2ccccc2)CC1
CCNc1cc(C(=O)N[C@@H](Cc2ccccc2)[C@H](O)CNC(C)(C)CCCC(C)C)cc(N2CCCCS2(=O)=O)c1
COc1cc(C)nc2ccc(NC(=O)Nc3ccc4nc(C)cc(OC)c4c3)cc12
COc1ccc(CNC(=O)C2Cc3ccccc3CN2Cc2ccc3ccccc3c2)cc1 (stereo not given)
O=C(/C=C/c1ccc2ccccc2c1)NCCCCCN1CCC(c2c[nH]c3ccccc23)CC1
O=C(N[C@@H](Cc1ccccc1)C(=O)NC1CCCc2ccccc21)c1ccc(O)c(-c2ccc(Cl)c(Cl)c2)c1 (stereo not given in full)
COc1cc(Nc2nc(N)n(C(=O)c3ccc4c(c3)OCO4)n2)cc(OC)c1OC
CC(C)CCNc1nc(NCCc2ccccc2)c2cc(O)ccc2n1
COc1cccc(CCc2nc3c(N4CCC(Cc5ccccc5)CC4)cccc3n2CC2CNCCO2)c1 (stereo not given)
O=C(OCC1CCN(Cc2ccccc2)C1)c1ccc(Cl)cc1 (stereo not given)
Oc1ccc(CCNc2nc(NCCCOc3cc(CN4CCCCC4)ccc3F)nc(N3CCNCC3)n2)cc1
Cc1noc(C)c1-c1cccc(CNCc2cccc(-c3cccc(-c4nc5ccc(C(F)(F)F)cc5[nH]4)c3)c2)c1
CC1CCCN1Cc1cccc(-c2ccc(C(=O)NCCOc3ccccc3)s2)c1 (stereo not given)
COc1cc(C(=O)NCCCN2CCN(c3cccc(Cl)c3)CC2)ccc1-c1cc2cc(Cl)c(Cl)cc2[nH]1
CCn1c(SCC(=O)Nc2cc(C(F)(F)F)ccc2Cl)nc2ccccc2c1=O
COc1ccc2nccc([C@@H](O)CN3CCC(NC(=O)Cc4cccc5c(Br)cccc45)CC3)c2c1
CC(CN(C)C)C(=O)Nc1cccc(-c2cccc(-c3nc4ccccc4[nH]3)c2)c1 (stereo not given)
Fc1cccc(COc2ccc(Nc3ncnc4sc(C#C[C@H]5CC[C@H](CNCC(F)(F)F)N5)cc34)cc2Cl)c1
COc1cccc2c(NN=Cc3cccc(F)c3)ccnc12
CN1CCN(Cc2cc(NC(=O)c3ccc(-c4ccc(Cl)cc4Cl)cc3)ccc2-c2ccccc2)CC1
CCCCCCN(CCCCCC)CC(O)c1cc(-c2ccc(Cl)cc2)nc2c(C)cc(C)cc12 (stereo not given)
Cc1cc(N)c2cc(NC(=O)c3cc(C(F)(F)F)cc(C(F)(F)F)c3)ccc2n1
O=C(Nc1ccc(Cl)cc1)c1ccc(S(=O)(=O)NCC2CCN(CC3CCCCC3)CC2)cc1
COc1cccc(NC(=O)CSc2nc(-c3ccccc3Cl)ns2)c1
CC(C)c1ccc(S(=O)(=O)Nc2cccc(CCN3CCC(N4CCCCC4)CC3)c2)cc1
Cn1cnc2c(SCc3ccccc3OCc3ccccc3)ncnc21
O=C(Nc1ccc(N2CCNCC2)nc1)c1oc(-c2ccccc2)nc1C(F)(F)F
CC(=O)Nc1nc(C(=O)Nc2ccc(-c3cccc(-c4nc5ccccc5[nH]4)c3)cc2)cs1
Cc1ccc(S(=O)(=O)NC2CCN(CCNC(=O)Nc3cc(C)nc4ccccc34)C2)cc1 (stereo not given)
O=C(Nc1ccc(-c2csc(-c3nc4ccccc4[nH]3)c2)cc1)Nc1ccsc1
O=C(NC1CCCCCC1)C1CCCN(C(=O)c2ccc(O)c(-c3ccc(Cl)c(Cl)c3)c2)C1 (stereo not given)
CCCNC(=O)CN1CN(c2ccccc2)C2(CCN(C(=O)c3ccc(C(C)(C)C)cc3)CC2)C1=O
N#Cc1ccc2[nH]cc(CN3CCC4(CC3)CN(CCNCc3ccccc3)C(=O)O4)c2c1
